CYP2C19 activ: human CYP2C19 activators, primary screen, biochemical, luminescence | recombinant CYP2C19, luciferin-H EGE luminescence; active compounds read high; 0 = fully inhibited enzyme, 1 = untreated enzyme | activation factor at 5 µM | Cytochrome P450 2C19 (Homo sapiens), P33261 | 96,000 tested, under 10 active;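 active = activation factor of at least 2 at 5 µM in the primary screen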;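 also: 0 = wells with 2.5 mM tranylcypromine and 1 = vehicle-only wells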
Target sequence (P33261 whole entry, looked up): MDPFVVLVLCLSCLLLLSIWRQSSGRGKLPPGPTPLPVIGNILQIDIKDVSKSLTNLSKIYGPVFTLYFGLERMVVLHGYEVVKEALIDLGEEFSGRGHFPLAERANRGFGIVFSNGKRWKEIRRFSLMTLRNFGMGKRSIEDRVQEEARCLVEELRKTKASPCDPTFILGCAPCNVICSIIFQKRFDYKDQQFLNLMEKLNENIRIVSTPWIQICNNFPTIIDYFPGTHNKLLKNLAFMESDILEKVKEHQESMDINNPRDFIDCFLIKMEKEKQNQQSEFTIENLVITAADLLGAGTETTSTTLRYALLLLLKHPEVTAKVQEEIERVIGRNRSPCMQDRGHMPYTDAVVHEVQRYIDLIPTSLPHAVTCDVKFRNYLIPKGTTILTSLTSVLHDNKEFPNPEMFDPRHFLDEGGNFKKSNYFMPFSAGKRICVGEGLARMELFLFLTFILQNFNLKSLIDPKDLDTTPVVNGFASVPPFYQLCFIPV
CYP2C9 inhib: blockers of cytochrome P450 2C9 activity – biochemical, luminescence, ADME assay, primary screen; CYP2C9 Supersomes, luciferin-H conversion; inhibition, % at 5 µM; hit rate 20% among 96,000; AID 777, 2007;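 active = blocking of liver enzyme CYP2C9 beyond about 50% at 5 µM, limit read from the data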
CYP2C9 activ: human CYP2C9 activators, primary screen, biochemical, luminescence; recombinant CYP2C9, luciferin-H conversion; active compounds read high; factor 1 = untreated enzyme, 0 = blocked; Cytochrome P450 2C9 (Homo sapiens), P11712; hit rate 1.4% among 96,000; activation factor at 5 µM;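 active = activation factor of 2 or more for CYP2C9 at a 5 µM dose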;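 also: 0 = sulfaphenazole-blocked wells and 1 = vehicle-only wells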
CYP2C19 inh: blockers of cytochrome P450 2C19 activity – biochemical, luminescence, ADME assay, primary screen; inhibition, % at 5 µM; AID 778, 2007; hit rate 21% among 96,000; CYP2C19 Supersomes, luciferin-H EGE luminescence, 30 min;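 active = CYP2C19 inhibition above a set limit at 5 µM in the primary screen, cut at about 50% in these data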;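 also: plate controls were negative control wells for no effect and 2.5 mM tranylcypromine positive control for full effect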
The depositor's hits bear a star. This is a sample that favours compounds with a hit; in the whole collection about 31% have one here.

SMILES | CYP2C19 activ | CYP2C9 inhib | CYP2C9 activ | CYP2C19 inh
Cc1ccc(NC(=O)Cn2c(/C=C/c3ccccc3)nc3ccccc32)cc1C | 0.2 | 100* | 0 | 85*
COC(=O)c1[nH]c2ccc(C)cc2c1NC(=O)CN1CCN(c2ccc(F)cc2)CC1 | 1 | -10 | 1.1 | -5
CC(=O)Nc1nc(COc2ccc3ccccc3c2)cs1 | 0.6 | -13 | 1.1 | 37
Cc1ccc(S(=O)(=O)c2nc(-c3ccco3)oc2SCC(=O)NCC2CCCO2)cc1 (stereo not drawn) | 0.7 | 1 | 1 | 26
CCOC(=O)c1c(NC(C)=O)sc2c1CCCNC2=O | 1 | -13 | 1.1 | -2
CCn1c2ccccc2c2nnc(SCc3cc(=O)n4ccsc4n3)nc21 | 0.1 | 65* | 0.3 | 87*
CCCS(=O)(=O)N1CCCC(C(=O)NCCc2ccc(OC)c(OC)c2)C1 (stereo not drawn) | 0.9 | 10 | 0.9 | 7
COc1ccc(N2C(=O)CCC(C(C)=O)=C2C)cc1 | 0.8 | 8 | 0.9 | 24
O=C(COC(=O)c1ccc(=O)n(Cc2ccccc2)n1)Nc1ccc2c(c1)OCCO2 | 0.8 | 16 | 0.8 | 17
COc1cc(C(=O)NCc2cccc3ccccc23)cc(Cl)c1OC | 0.4 | -30 | 1.3 | 62*
O=c1ccc(Oc2nc(N3CCCCC3)nc(N3CCCCC3)n2)n[nH]1 | 1 | -15 | 1.2 | 0
c1ccc(-c2csc(Nc3nc(N4CCOCC4)nc(N4CCOCC4)n3)n2)cc1 | 0.8 | 44 | 0.6 | 20
C=CCn1c(C)cc(C(=O)CSc2n[nH]c(N)n2)c1C | 0.7 | -157 | 2.6* | 26
CC(C)OC(=O)CSc1nnc(Cc2ccccc2)n1Cc1ccco1 | 0.3 | 50 | 0.5 | 71*
CCOC(=O)C1=C(C)N=C2SC(C)C(=O)N2C1c1ccc(OC(C)=O)c(OCC)c1 (stereo not drawn) | 0.3 | 63* | 0.4 | 65*
CCn1c(SCC(=O)NCCOC)nc2sc3c(c2c1=O)CCCC3 | 0.5 | 80* | 0.2 | 49
CCOC(=O)Nc1ccc(C(N)=O)cc1 | 1 | 6 | 0.9 | 3
CCc1nnc(NC(=O)CSc2nc3c(cc2C#N)CCC3)s1 | 1 | 6 | 0.9 | 5
CC(OC(=O)c1cccs1)C(=O)NCc1ccco1 (stereo not drawn) | 0.1 | 37 | 0.6 | 86*
CCN1CCN(C(=O)CSc2cc(=O)n(CC)c3ccccc23)CC1 | 1 | -87 | 1.9 | 0
COc1ccc(NC(C)=O)cc1NC(C)C(=O)Nc1ccc(F)c(F)c1F (stereo not drawn) | 0.3 | 47 | 0.5 | 70*
CC(C)(C)c1ccc(OCC(=O)OCCNC(=O)c2cccnc2)cc1 | 0.6 | 40 | 0.6 | 41
COc1ccc(OC)c(NC(=O)c2c(NC(=O)CNCc3ccco3)sc3c2CCC3)c1 | 0.7 | 65* | 0.4 | 34
COC(=O)CCC(=O)Nc1ccc(S(=O)(=O)N2CCCCCC2)cc1 | 0.8 | 43 | 0.6 | 22
Cc1c(/C(O)=C2/C(=O)C(=O)N(CCN3CCOCC3)C2c2cccnc2)cnn1-c1ccccc1 (stereo not drawn) | 1.1 | -8 | 1.1 | -11
SMILES | CYP2C19 activ | CYP2C9 inhib | CYP2C9 activ | CYP2C19 inh
COC(=O)c1ccc(OC(=O)c2ccc(OC)c(OC)c2)c(OC)c1 | 0.8 | 11 | 0.9 | 17
Cc1nc(-c2ccccc2)sc1C(=O)CSc1ccc(F)cc1 | 0.4 | 86* | 0.1 | 64*
O=C(COc1ccc(Cl)cc1Cl)NC(=S)N1CCCc2ccccc21 | 0.4 | 62* | 0.4 | 60*
CCCOc1ccc2ccccc2c1/C=N/n1cnnc1 | 0.4 | 57* | 0.4 | 60*
O=C(NC(=S)NCc1ccccc1)c1ccccc1F | 0.7 | 26 | 0.7 | 29
N#Cc1nc(Cc2ccccc2)oc1N1CCN(c2cccc(Cl)c2)CC1 | 0.7 | 42 | 0.6 | 28
Cc1ccc2nsnc2c1S(=O)(=O)N(Cc1ccco1)Cc1cc2ccc(C)c(C)c2[nH]c1=O | 1 | 8 | 0.9 | 2
COC(=O)c1ccc(NS(=O)(=O)c2ccc(OC)cc2)cc1 | 0.9 | 89* | 0.1 | 14
FC(F)(F)c1cccc(N2CCN(c3ccc4nnc(-c5ccccc5)n4n3)CC2)c1 | 1.1 | 2 | 1 | -14
COCC(C)n1c(C)cc(C(=O)COC(=O)c2c(C)nn(-c3ccccc3)c2C)c1C (stereo not drawn) | 0.4 | 41 | 0.6 | 62*
O=C(CSCc1c(Cl)cccc1Cl)NCc1cccnc1 | 0.5 | 16 | 0.8 | 54*
CSc1ccccc1-n1nnnc1SCC(=O)Nc1cc(C)ccc1C | 0.7 | -208 | 3.1* | 31
COc1cc(OC)c(NC(=O)CCNC(=O)Cn2cnc3ccccc3c2=O)cc1Cl | 1.1 | 30 | 0.7 | -13
Cc1ccc(CN(c2ccc(C(=O)N3CCc4ccccc4C3)cc2)S(C)(=O)=O)cc1 | 0.5 | 84* | 0.2 | 49
Cc1ccc(N(C(C)C(=O)O)S(=O)(=O)c2c(C)n[nH]c2C)cc1 (stereo not drawn) | 0.9 | 20 | 0.8 | 11
Cc1ccc(NC(=O)CN2C(=O)NC3(CCc4ccccc43)C2=O)cc1Cl (stereo not drawn) | 0.8 | 38 | 0.6 | 20
O=S(=O)([N-]c1nc2ccccc2nc1-[n+]1ccccc1)c1ccc(Cl)cc1 | 1 | 26 | 0.7 | -2
O=C(NCCC1=CCCCC1)c1ccc2c(c1)N(Cc1ccccc1)C(=O)CS2 | 0.5 | 75* | 0.3 | 49
Cc1ccc(-n2nnnc2SCC(=O)N2CC(=O)Nc3ccccc32)cc1 | 0.5 | -48 | 1.5 | 52*
COCCn1nnnc1CN(CCc1ccccc1)Cc1cc2ccc(C)cc2[nH]c1=O | 0.5 | 31 | 0.7 | 46
CCOC(=O)c1c(NC(=O)COC)sc2c1CCCC2 | 0.8 | 58* | 0.4 | 16
Cc1ccccc1OCCCC(=O)Nc1ccccc1C(F)(F)F | 0.7 | -122 | 2.2* | 32
CC1(CC(=O)O)SC(=O)NC1=O (stereo not drawn) | 1.1 | -36 | 1.4 | -15
COc1ccc(S(=O)(=O)N2CCN(C(=O)c3cccs3)CC2)cc1 | 0.1 | 50 | 0.5 | 94*
O=C1C2C(C(=O)N1CCc1ccccc1)C1C=CC2C12CC2 (stereo not drawn) | 0.1 | 29 | 0.7 | 92*
SMILES | CYP2C19 activ | CYP2C9 inhib | CYP2C9 activ | CYP2C19 inh
O=S(=O)(NCCc1ccccc1F)c1cccc(S(=O)(=O)N2CCOCC2)c1 | 0.1 | 62* | 0.4 | 88*
CCCc1ccc(-c2cc(C(=O)N/N=C/c3ccc([N+](=O)[O-])o3)c3ccccc3n2)cc1 | 0.5 | 96* | 0 | 51*
CCOC(=O)C(O)(CCC(O)(C(=O)OCC)C(=O)OCC)C(=O)OCC | 0.8 | -4 | 1 | 19
CCn1cnc2cc(NCc3nc4ccccc4n3C)ccc21 | 0.1 | 41 | 0.6 | 93*
COc1ccc(NS(=O)(=O)c2ccc3c(c2)CCC(=O)N3)c(OC)c1 | 0.8 | 14 | 0.9 | 22
CC(=O)c1cccc(NC(=O)CN(c2ccccc2)S(C)(=O)=O)c1 | 0.7 | 18 | 0.8 | 26
Nc1cc(C(=O)N2CCCC2)cc(C(=O)N2CCCC2)c1 | 1 | -3 | 1 | 0
COCCSc1nnc(NC(=O)CSCc2ccccc2)s1 | 0.7 | 59* | 0.4 | 28
O=C(O)CCCC(=O)Nc1nc(-c2ccccc2)cs1 | 0.9 | 0 | 1 | 10
